TGFb inhibitor: qHTS for Inhibitors of TGF-b | Potency, µM (highest dose often 46.1 µM), most hits filed as inhibitors | HepG2 CAGA-GFP TGF-b/SMAD3 reporter, GFP fluorescence, 18 h; TGF-beta stimulated, 500 pg/mL final | 1.2% of 410,000 active; also: nearly all actives have a fitted effect of over 65% in size
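TGF-beta reporter screen: HEPG2 CAGA-GFP, 1% FBS, 500 pg/mL TGF-beta final, 18 h; per-cell GFP summed per well; curves fitted and categorized by class.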
HT1080-NT tox: qHTS for induction of synthetic lethality in tumor cells producing 2HG: qHTS for the HT-1080-NT fibrosarcoma cell line; 1.6% of 360,000 active; HT-1080-NT fibrosarcoma viability, CellTiter-Glo ATP luminescence, 48 h; Potency, µM (highest dose often 46.1 µM), hits mostly cytotoxic;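 also: NT is the 2HG producing partner of a matched IDH1 knockdown line; nearly all actives have a fitted effect of over 55% in size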
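Compounds were tested in concentration-response format on HT-1080-NT cells for 48 hours at 37 degrees C. Cell viability came from CellTiter-Glo luminescence; curves were classified by r2, response magnitude and activity.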
HepG2 viability: qHTS for Inhibitors of TGF-b: Cytotox Counterscreen. 0.76% of 410,000 active. HepG2 CAGA-GFP viability, ATP luminescence, 18 h. Potency, µM (top dose mostly 46.1 µM), actives largely listed as cytotoxic
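HepG2 CAGA-GFP cells (1000/well, DMEM with 1% FBS) received compound, then TGF-beta at 500 pg/mL final, and were incubated 18 hours at 37 degrees C. Viability was read by CellTiter-Glo luminescence. Media-only wells were set as complete cell-killing and DMSO as no toxicity.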
HT1080 IDH1KD tx: qHTS for induction of synthetic lethality in tumor cells producing 2HG: qHTS for the HT-1080-IDH1KD cell line. HT-1080 IDH1 knockdown viability, ATP luminescence, 48 h. Potency, µM (highest dose often 46.1 µM), usual class: cytotoxic. 2% of 360,000 active. AID 686971, 2013
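IDH1KD HT-1080 cells, 750/well, RPMI + 5% FBS; compound pinned after 2 h settling; 48 h, 37 °C; CellTiter-Glo luminescence; % activity normalised to DMSO and no-cell wells; curves fitted, classed by r2 and efficacy.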
Giardia kill: Small Molecules that selectively kill Giardia lamblia: qHTS; 0.15% of 340,000 active; Giardia lamblia trophozoite viability; AID 540267, 2011; activity change, % at 7.66 µM, hits read low; in the data active = activity change below about -80%; inconclusive = between about -30% and that limit;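 also: parasites exposed to compound for two days anaerobically before the ATP read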
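Media and compound were dispensed first, then trophozoites at 100 cells/well; plates sat 48 hrs at 37 deg C without oxygen before ATP luminescence reagent was added and read after 15-30 min at room temperature.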
IL-1B inflam inh: qHTS for Inhibitors of Inflammasome Signaling: IL-1-beta AlphaLISA Primary Screen | activity change, % at 57.5 µM | 4.7% of 360,000 active | THP-1 LPS/ATP IL-1B secretion, AlphaLISA, 16 h; stronger effect = lower value; in the data active = activity change below about -50%; inconclusive = mostly about -30% to -49%
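Secreted IL-1B measured by AlphaLISA bead assay after 16 h compound exposure of THP-1 cells; compounds (final up to 57.5 uM) added 1 h before LPS (250 ng/mL) and ATP (1.25 mM) stimulation; lower signal means less secretion.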
Each line names hits and unclear results; the compound was inactive in the other large screens. Compounds with a hit are over-represented: about 6.5% of the library has one in this group of screens. Unless noted, calls follow the shape of the dose curve; as a rule, active = well fitted curve in the direction sought with a large enough effect; inconclusive = small, poorly fitted or top-dose-only effect, or another doubt; inactive = no such curve, though single readings can be large; an effect the other way counts as inactive or inconclusive.

COc1ccc(C(=O)N/C(=C\c2ccccc2)C(=O)N2CCOCC2)cc1	none
CCCOc1ccc(-c2cc(C(F)(F)F)c(C#N)c(SCCC(=O)O)n2)cc1	none (no result: HT1080-NT tox, HT1080 IDH1KD tx, Giardia kill, IL-1B inflam inh)
Cc1ccc(NC(=O)/C=C/c2ccc3c(c2)OCO3)nc1	HT1080-NT tox inconclusive
CN(C)/C=N/c1nc2nccc(-c3cccc(Cl)c3)n2n1	IL-1B inflam inh -52
CCCCNC(=O)C1(C)CCCCN1C(=O)c1cc(OC)ccc1Br (stereo unspecified)	HT1080 IDH1KD tx inconclusive, IL-1B inflam inh -95.9 (no result: Giardia kill)
COc1ccc(N2CCN(C(=O)c3ccc(SC)cc3OC)CC2)cc1	none
O=C(/C=C/c1ccco1)NC(=S)Nc1cccc(-c2nc3ccccc3o2)c1	TGFb inhibitor inconclusive, HT1080-NT tox 5.17µM, HT1080 IDH1KD tx 5.8µM
Cc1ccc(NC2=C(c3ccc(C(F)(F)F)cc3)C(=O)c3ccccc32)cc1C	HepG2 viability 12.6µM (no result: HT1080-NT tox, HT1080 IDH1KD tx, Giardia kill, IL-1B inflam inh)
O=S(=O)(c1ccc2[nH]c3c(c2c1)CCCCC3)N1CCN(c2cccc(Cl)c2)CC1	TGFb inhibitor inconclusive (no result: HT1080-NT tox, HT1080 IDH1KD tx, Giardia kill, IL-1B inflam inh)
Cc1nnc(NC(=O)CCC(=O)N2CCN(CCOc3cccc4ccccc34)CC2)s1	none
COc1ccc(-c2cc(C3CC3)nc(SCC(=O)c3cccs3)c2C#N)cc1	none
COc1ccc(C2=NN(C(=O)CN3CCCCC3)C(c3ccc(OC)cc3)C2)cc1 (stereo unspecified)	none
CN1CCN(S(=O)(=O)c2ccc(Sc3nnnn3-c3ccccc3)c([N+](=O)[O-])c2)CC1	TGFb inhibitor inconclusive, IL-1B inflam inh -74.0
O=C(COc1cccnc1[N+](=O)[O-])N1N=C(c2ccc(Cl)cc2)CC1c1ccco1 (stereo unspecified)	HT1080-NT tox inconclusive, HT1080 IDH1KD tx inconclusive, Giardia kill inconclusive
O=C(/C=C/c1ccco1)c1cccnc1	none
CNC(=S)Nc1ccc(N2CCN(c3ccc(C(F)(F)F)cn3)CC2)nc1	none
N#CCc1nn(Cc2ccc(F)cc2)c(=O)c2ccccc12	TGFb inhibitor inconclusive
CCCc1[nH]nc2c1C(c1cccc(OC(=O)c3ccco3)c1)C(C#N)=C(N)O2 (stereo unspecified)	HT1080 IDH1KD tx inconclusive, IL-1B inflam inh -62.2
CCCCCC1CC(CC(=O)Nc2ccc([N+](=O)[O-])cc2)C(=O)O1 (stereo unspecified)	TGFb inhibitor inconclusive, IL-1B inflam inh inconclusive
COc1ccc(OC2CCN(S(=O)(=O)c3ccc(OC)c(OC)c3)CC2)cc1	HepG2 viability 11µM
O=C(Nc1ccc(Cl)cc1F)c1oc(=O)c2ccccc2c1-c1ccccc1	none (no result: HT1080-NT tox, HT1080 IDH1KD tx, Giardia kill, IL-1B inflam inh)
Nc1nccc(/C=C/c2ccc(Cl)cc2)n1	TGFb inhibitor inconclusive (no result: IL-1B inflam inh)
CCn1cc(CN2CCC(C(=O)Nc3ccc(Oc4ccccc4F)cc3)CC2)c(C)n1	HT1080 IDH1KD tx inconclusive
COC(=O)c1ccc(OC(=O)C2CSC3(C)CCC(=O)N23)cc1 (stereo unspecified)	none
O=C(N/N=C/c1ccccc1O)c1cccc(C(F)(F)F)c1	TGFb inhibitor inconclusive, HT1080-NT tox inconclusive, HT1080 IDH1KD tx 2.59µM
COc1ccc(S(=O)(=O)NCc2ccccn2)cc1Br	none
CCOc1ncccc1C(=O)N=C1SCCN1C(=O)c1cccnc1OCC	none
O=C(CSc1nnc(-c2ccccc2)n1Cc1ccco1)Nc1ccc(S(=O)(=O)N2CCCC2)cc1	HT1080 IDH1KD tx 7.1µM, IL-1B inflam inh inconclusive
COc1cccc(OC)c1OCC(O)CN1CCN(c2ccccc2F)CC1 (stereo unspecified)	none
ClCc1nnc(-c2ccccc2)o1	TGFb inhibitor inconclusive, IL-1B inflam inh -87.8
O=C(Nc1ccc(C(=O)N2CCOCC2)cc1)c1cc(-c2cccnc2)nc2ccc(Br)cc12	IL-1B inflam inh -53
Nc1n[nH]c(N)c1N=Nc1ccc(Cl)cc1Cl	HT1080 IDH1KD tx inconclusive, IL-1B inflam inh -57
Cc1cc(N2CCN(C)CC2)nc2ccc(NC(=S)NCc3cccs3)cc12	HT1080-NT tox 18µM, HT1080 IDH1KD tx 23µM, IL-1B inflam inh -77
O=C(c1oc2ccccc2c1CSCc1ccccc1)N1CCN(c2ncccn2)CC1	TGFb inhibitor 16µM
CN(C)c1ccc(/C=C2/CCc3ccccc32)cc1	TGFb inhibitor 16µM (no result: HT1080-NT tox, HT1080 IDH1KD tx, Giardia kill, IL-1B inflam inh)
O=C(/C=C/c1ccccc1Cl)Nc1cccc(S(=O)(=O)NC2=NCCCCC2)c1	TGFb inhibitor inconclusive, HT1080-NT tox inconclusive, IL-1B inflam inh -64
COC(=O)Nc1ccc2c(c1)N(C(=O)CCN1CCOCC1)c1ccccc1S2	none
CCOc1cccc(C(=O)Nc2ccccc2N2CCN(C(=O)C(C)C)CC2)c1	IL-1B inflam inh -53
CC(C)(C)NC(=O)C(c1ccncc1)N(Cc1ccco1)C(=O)c1ccc(-c2ccccc2)[nH]1 (stereo unspecified)	HT1080-NT tox 18µM, HT1080 IDH1KD tx 18µM
COc1ccc(CC(=O)N2CCN(c3ccccc3)CC2)cc1OC	none
CCC(C)[C@H](NC(=O)N1CCCC1)C(=O)O (stereo partly specified)	none
CN(C)c1ccc(-c2ccnc3c2CC(C)(C(=O)NCc2ccco2)O3)cc1 (stereo unspecified)	HT1080-NT tox inconclusive, HT1080 IDH1KD tx inconclusive (no result: Giardia kill)
Cc1cc(C(=O)CCl)c(C)n1CCc1ccc(F)cc1	TGFb inhibitor inconclusive, HT1080-NT tox 5.8µM, HT1080 IDH1KD tx 5.2µM, IL-1B inflam inh -58
CC1(C)CC(=O)C(C(c2ccccc2F)C2C(=O)CC(C)(C)CC2=O)C(=O)C1	none
N#Cc1c(N)nc2c(c1-c1ccc3c(c1)OCO3)CCc1ccccc1-2	HT1080-NT tox inconclusive, HT1080 IDH1KD tx 16.4µM
CN(C)CC/C=C1/c2ccc(F)cc2Sc2ccc(Cl)cc21	TGFb inhibitor inconclusive, HT1080-NT tox 21µM, HepG2 viability 16µM, HT1080 IDH1KD tx 18µM, IL-1B inflam inh -85
Cc1ccc(C)c(S(=O)(=O)ON2C(=O)c3ccccc3C2=O)c1	TGFb inhibitor inconclusive, HT1080-NT tox inconclusive, HT1080 IDH1KD tx 13µM
O=C(NCC1CCCO1)c1ccc(N2CCCCC2)c([N+](=O)[O-])c1 (stereo unspecified)	none

Assay outcomes: PubChem, National Center for Advancing Translational Sciences (NCATS)
